In PubChem BioAssay (EPA / NIEHS):
Active and inactive are the calls of the source. How the source made its calls: active means hit-call score of the fitted dose curve at least 0.9, where 1 is the maximum; inactive means score below 0.9.

Key:
[1] = read-out: growth arrest and DNA damage 45 (GADD45A), GADD45A (gene 1647); assay: LTEA_HepaRG_GADD45A: Life Technologies and Expression Analysis (LTEA) Assay for growth arrest and DNA damage 45 (GADD45A) using HepaRG (AID 2283458); conditions: mRNA level, 48 h; actives raise or lower the signal
How it was run: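 Differentiated HepaRG cells exposed 48 h in serum-free induction medium to 8 concentrations, top 100 uM in half-log steps, 0.5% DMSO. GADD45A mRNA quantified by qRT-PCR, normalized to ACTB, GAPDH and POLR2A; bidirectional fit versus DMSO.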

[2] = read-out: Forkhead box O3 (FOXO3), FOXO3 (gene 2309); assay: LTEA_HepaRG_FOXO3: Life Technologies and Expression Analysis (LTEA) Assay for Forkhead box O3 (FOXO3) using HepaRG (AID 2283459); conditions: mRNA level, 48 h; actives raise or lower the signal
How it was run: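 Differentiated human HepaRG cells in serum-free induction medium were exposed in duplicate for 48 h to eight half-log concentrations up to 100 uM in 0.5% DMSO. FOXO3 mRNA was quantified by qRT-PCR, normalized to ACTB, GAPDH and POLR2A, with bidirectional fitting versus DMSO.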

[3] = read-out: ABC Transporter (ABCB1), ABCB1 (gene 5243); assay: LTEA_HepaRG_ABCB1: Life Technologies and Expression Analysis (LTEA) Assay for ABC Transporter (ABCB1) using HepaRG (AID 2283460); conditions: mRNA level, 48 h; actives raise or lower the signal
How it was run: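 Differentiated human HepaRG cells, plated 48 h then switched to serum-free induction medium, were exposed in duplicate to eight half-log concentrations up to 100 uM in 0.5% DMSO for 48 h. ABCB1 mRNA was measured by TaqMan qRT-PCR, normalized to ACTB/GAPDH/POLR2A.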

[4] = read-out: ABC Transporter (ABCC3), ABCC3 (gene 8714); assay: LTEA_HepaRG_ABCC3: Life Technologies and Expression Analysis (LTEA) Assay for ABC Transporter (ABCC3) using HepaRG (AID 2283462); conditions: mRNA level, 48 h; actives raise or lower the signal
How it was run: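 Human HepaRG, 48 h dosing, 8-pt half-log series from 100 uM, 0.5% DMSO vehicle, duplicates. ABCC3 mRNA by TaqMan qRT-PCR, housekeeping-normalized; bidirectional curve fit vs DMSO.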

[5] = read-out: ABC Transporter (ABCC2), ABCC2 (gene 1244); assay: LTEA_HepaRG_ABCC2: Life Technologies and Expression Analysis (LTEA) Assay for ABC Transporter (ABCC2) using HepaRG (AID 2283464); conditions: mRNA level, 48 h; actives raise or lower the signal
How it was run: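 HepaRG, 48 h post-plating; serum-free induction medium; cpd 8-pt, 100 uM top, half-log, 0.5% DMSO, duplicate, 48 h. Readout: ABCC2 mRNA by qRT-PCR, norm. ACTB/GAPDH/POLR2A. Bidirectional fit vs DMSO baseline.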

[6] = read-out: Broad substrate specificity ATP-binding cassette transporter ABCG2 (Homo sapiens) (UniProt Q9UNQ0); assay: LTEA_HepaRG_ABCG2: Life Technologies and Expression Analysis (LTEA) Assay for ABC Transporter (ABCG2) using HepaRG (AID 2283465); conditions: mRNA level, 48 h; actives raise or lower the signal
How it was run: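 Differentiated HepaRG cells in serum-free induction medium were exposed for 48 h, in duplicate, to eight half-log concentrations up to 100 uM in 0.5% DMSO. ABCG2 mRNA was measured by TaqMan qRT-PCR, normalized to ACTB, GAPDH and POLR2A, and fitted bidirectionally versus DMSO.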

[7] = read-out: ATP-citrate lyase (ACLY), ACLY (gene 47); assay: LTEA_HepaRG_ACLY: Life Technologies and Expression Analysis (LTEA) Assay for ATP-citrate lyase (ACLY) using HepaRG (AID 2283466); conditions: mRNA level, 48 h; actives raise or lower the signal
How it was run: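 Differentiated human HepaRG cells in serum-free induction medium exposed 48 h, in duplicate, to eight half-log concentrations from 100 uM top in 0.5% DMSO; ACLY mRNA measured by qRT-PCR, normalized to ACTB, GAPDH, POLR2A, fitted bidirectionally versus DMSO.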

[8] = read-out: Peroxisomal acyl-coenzyme A oxidase 1 (ACOX1) gene, ACOX1 (gene 51); assay: LTEA_HepaRG_ACOX1: Life Technologies and Expression Analysis (LTEA) Assay for Peroxisomal acyl-coenzyme A oxidase 1 (ACOX1) gene using HepaRG (AID 2283467); conditions: mRNA level, 48 h; actives raise or lower the signal
How it was run: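 Differentiated human HepaRG cells were exposed in duplicate for 48 h in serum-free induction medium to eight half-log concentrations up to 100 uM in 0.5% DMSO. ACOX1 mRNA was then quantified by TaqMan qRT-PCR, normalized to ACTB, GAPDH and POLR2A.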

[9] = read-out: Alkaline Phosphatase, Placental (ALPP) gene, ALPP (gene 250); assay: LTEA_HepaRG_ALPP: Life Technologies and Expression Analysis (LTEA) Assay for Alkaline Phosphatase, Placental (ALPP) gene using HepaRG (AID 2283468); conditions: mRNA level, 48 h; actives raise or lower the signal
How it was run: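 HepaRG, 48 h plating then 48 h dosing, serum-free induction medium, 0.5% DMSO. 8 conc, half-log, max 100 uM, duplicates. Endpoint: ALPP transcript by qRT-PCR, housekeeping-normalized; gain or loss fitted vs DMSO.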

[10] = read-out: Bcl-2 (BAD) gene, BAD (gene 572); assay: LTEA_HepaRG_BAD: Life Technologies and Expression Analysis (LTEA) Assay for Bcl-2 (BAD) gene using HepaRG (AID 2283469); conditions: mRNA level, 48 h; actives raise or lower the signal
How it was run: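 Differentiated human HepaRG cells in serum-free induction medium were exposed in duplicate for 48 h to eight concentrations (top 100 uM, half-log steps, 0.5% DMSO). BAD mRNA was quantified by qRT-PCR normalised to ACTB, GAPDH and POLR2A, with bidirectional fitting versus DMSO.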

[11] = read-out: Bcl-2 (BAX) gene, BAX (gene 581); assay: LTEA_HepaRG_BAX: Life Technologies and Expression Analysis (LTEA) Assay for Bcl-2 (BAX) gene using HepaRG (AID 2283470); conditions: mRNA level, 48 h; actives raise or lower the signal
How it was run: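 Differentiated HepaRG cells exposed 48 h in serum-free induction medium, eight half-log concentrations from 100 uM, in duplicate, 0.5% DMSO vehicle. BAX mRNA by TaqMan qRT-PCR, normalised to ACTB, GAPDH and POLR2A.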

[12] = read-out: Alpha-fetoprotein (AFP) gene, AFP (gene 174); assay: LTEA_HepaRG_AFP: Life Technologies and Expression Analysis (LTEA) Assay for Alpha-fetoprotein (AFP) gene using HepaRG (AID 2283472); conditions: mRNA level, 48 h; actives raise or lower the signal
How it was run: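 Differentiated human HepaRG cells exposed 48 h in serum-free induction medium, 8-point half-log series from 100 uM in 0.5% DMSO, duplicate. AFP mRNA by qRT-PCR, normalized to ACTB, GAPDH, POLR2A; bidirectional fit vs DMSO.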

BCL2L11 (gene 10018) = assay: LTEA_HepaRG_BCL2L11: Life Technologies and Expression Analysis (LTEA) Assay for Bcl-2 (BCL2L11) gene using HepaRG (AID 2283473); conditions: mRNA level, 48 h; actives raise or lower the signal
How it was run: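 Read-out is BCL2L11 transcript level by qRT-PCR, normalized to three housekeeping genes and fitted bidirectionally against 0.5% DMSO vehicle. HepaRG cells received chemicals for 48 h in serum-free induction medium, 100 uM down in half-log dilutions.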

[13] = read-out: Apolipoprotein A-V (APOA5) gene, APOA5 (gene 116519); assay: LTEA_HepaRG_APOA5: Life Technologies and Expression Analysis (LTEA) Assay for Apolipoprotein A-V (APOA5) gene using HepaRG (AID 2283474); conditions: mRNA level, 48 h; actives raise or lower the signal
How it was run: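 Readout is APOA5 transcript level by qRT-PCR on Fluidigm dynamic arrays, normalized to three housekeeping genes. HepaRG cultures received chemicals for 48 h at up to 100 uM (half-log steps, 0.5% DMSO), with gain or loss scored relative to DMSO.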

[14] = read-out: Bcl-2 (BID) gene, BID (gene 637); assay: LTEA_HepaRG_BID: Life Technologies and Expression Analysis (LTEA) Assay for Bcl-2 (BID) gene using HepaRG (AID 2283476); conditions: mRNA level, 48 h; actives raise or lower the signal
How it was run: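 Gene expression by qRT-PCR in HepaRG cells after 48 h exposure, duplicate wells, eight half-log concentrations topping at 100 uM in 0.5% DMSO. Normalized to ACTB, GAPDH, POLR2A; bidirectional fitting relative to DMSO.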

[15] = CEETOX_H295R_TESTO: CeeTox H295R High-throughput Steroidogenesis Assay for Testosterone (TESTO) (AID 2283457); conditions: actives raise or lower the signal;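 on AC50: cells exposed to chemicals for 48 h before medium collection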
How it was run: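 H295R, passage ≤10, 48 h dosing; media extracted with MTBE → HPLC-MS/MS for testosterone; 7-pt standard curve sets LLOQ/ULOQ; bidirectional fit vs DMSO; MTT viability same wells.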

[16] = read-out: growth arrest and DNA damage 45 (GADD45B), GADD45B (gene 4616); assay: LTEA_HepaRG_GADD45B: Life Technologies and Expression Analysis (LTEA) Assay for growth arrest and DNA damage 45 (GADD45B) using HepaRG (AID 2283461); conditions: mRNA level, 48 h; actives raise or lower the signal
How it was run: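 HepaRG, ~100,000 cells/well, 48 h plating; serum-free induction medium; cpd 100 uM top, half-log x8, 0.5% DMSO, duplicate, 48 h; lysis in RLT, RNA isolation, qRT-PCR; norm ACTB/GAPDH/POLR2A; bidirectional fit vs DMSO.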

[17] = read-out: Apoptosis regulator Bcl-2 (Homo sapiens) (UniProt P10415); assay: LTEA_HepaRG_BCL2: Life Technologies and Expression Analysis (LTEA) Assay for Bcl-2 gene using HepaRG (AID 2283475); conditions: mRNA level, 48 h; actives raise or lower the signal
How it was run: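 Differentiated human HepaRG cells in serum-free induction medium exposed 48 h, in duplicate, to 8-point half-log series from 100 uM in 0.5% DMSO. BCL2 mRNA by qRT-PCR (TaqMan/Fluidigm), normalized to ACTB, GAPDH, POLR2A; bidirectional fit against DMSO.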

Measured: AC50

Chain of Broad substrate specificity ATP-binding cassette transporter ABCG2 (Homo sapiens) (Q9UNQ0 whole entry, looked up): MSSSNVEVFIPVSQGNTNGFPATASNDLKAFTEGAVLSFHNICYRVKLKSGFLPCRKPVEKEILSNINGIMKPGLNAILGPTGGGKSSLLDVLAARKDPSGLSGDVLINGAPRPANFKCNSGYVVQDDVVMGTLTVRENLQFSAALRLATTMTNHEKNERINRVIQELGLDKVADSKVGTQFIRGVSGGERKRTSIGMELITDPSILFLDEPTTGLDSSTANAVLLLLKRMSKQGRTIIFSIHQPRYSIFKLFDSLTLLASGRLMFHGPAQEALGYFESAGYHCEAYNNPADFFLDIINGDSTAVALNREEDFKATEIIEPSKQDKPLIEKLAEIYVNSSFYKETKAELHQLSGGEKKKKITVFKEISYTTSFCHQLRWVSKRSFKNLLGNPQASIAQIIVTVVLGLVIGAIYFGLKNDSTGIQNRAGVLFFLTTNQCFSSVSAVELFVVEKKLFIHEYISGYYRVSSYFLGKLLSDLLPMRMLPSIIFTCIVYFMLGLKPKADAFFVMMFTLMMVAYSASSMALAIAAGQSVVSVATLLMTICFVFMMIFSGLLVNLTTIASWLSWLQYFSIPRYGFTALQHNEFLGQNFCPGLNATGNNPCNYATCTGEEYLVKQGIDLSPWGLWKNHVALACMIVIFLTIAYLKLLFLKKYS
Chain of Apoptosis regulator Bcl-2 (Homo sapiens) (P10415 whole entry, looked up): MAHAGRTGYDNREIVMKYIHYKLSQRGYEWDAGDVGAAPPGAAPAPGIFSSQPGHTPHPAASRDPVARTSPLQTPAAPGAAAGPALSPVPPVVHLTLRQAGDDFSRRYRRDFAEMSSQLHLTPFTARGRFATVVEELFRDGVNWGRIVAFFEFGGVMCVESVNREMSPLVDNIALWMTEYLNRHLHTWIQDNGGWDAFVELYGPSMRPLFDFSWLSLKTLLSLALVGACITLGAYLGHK

[N-]=[N+]=[N-]
active: [1] 88.1 µM | [4] 69.3 µM | [6] 34.4 µM | [7] 73.4 µM | [12] 77.9 µM | BCL2L11 (gene 10018) 80.6 µM | [13] 50 µM
not listed: [15] | [16] | [17]
inactive: all other assays above

N#Cc1c(-c2ccc(Cl)cc2)[nH]c(C(F)(F)F)c1Br
inactive: [15]

CCOc1ccc(C(C)(C)COCc2cccc(Oc3ccccc3)c2)cc1
active: [3] 8.69 µM | [5] 24.6 µM | [6] 2.64 µM
not listed: [15] | [17]
inactive: all other assays above

CO/N=C(/C(=O)OC)c1ccccc1COc1ccccc1C
active: [15] 9.76 µM

O=[N+]([O-])c1ccccc1
not listed: [15] | [16] | [17]
inactive: all other assays above

ClC(Cl)c1ccccc1
not listed: [15] | [16] | [17]
inactive: all other assays above

ClC1=C(Cl)C2(Cl)C3C(Cl)C(Cl)CC3C1(Cl)C2(Cl)Cl (stereo not drawn)
active: [3] 6.37 µM | [5] 8.61 µM | [6] 21.4 µM | [7] 85.9 µM | [9] 9.92 µM | [12] 15.2 µM | [13] 50 µM
not listed: [15] | [16] | [17]
inactive: all other assays above

Nc1ccc([N+](=O)[O-])cc1Cl
inactive: [15]

CC(Cc1ccc(OCC(=O)O)cc1)NCC(O)c1csc(C(F)(F)F)n1 (stereo not drawn)
active: [9] 0.0552 µM | [17] 0.125 µM
not listed: [15] | [16]
inactive: all other assays above

CCCCN(CCCC)SN(C)C(=O)Oc1cccc2c1OC(C)(C)C2
active: [3] 23.2 µM
not listed: [15] | [16] | [17]
inactive: all other assays above

ClC(Cl)=C(c1ccc(Cl)cc1)c1ccccc1Cl
inactive: [15]

CC(Cl)(Cl)C(=O)O
not listed: [15] | [16] | [17]
inactive: all other assays above

CN(C)C(=O)Cl
not listed: [15] | [16] | [17]
inactive: all other assays above

CCNc1nc(Cl)nc(NC(C)(C)C)n1
active: [3] 7.02 µM | [5] 4.01 µM | [9] 9.92 µM
not listed: [16] | [17]
inactive: all other assays above

CC(=O)c1ccc(-c2ccccc2)cc1
active: [15] 19.1 µM
